A-T KAP1 phos = potential ataxia-telangiectasia treatment | F2112 A-T fibroblasts, KAP-1 phosphorylation AlphaLISA; neocarzinostatin DNA damage 30 min before lysis | Potency, µM (titrated, usually from 57.5 µM), for inactives: top-dose activation, actives largely listed as activators | actives 0.19% (n = 320,000); also: potency is read from the fitted curve at half-maximal effect; % of control where 0% means no effect; nearly all actives have a fitted effect of over 45% in size
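ATM-like activity read as KAP-1 phosphorylation via AlphaLISA donor/acceptor antibody pairs after lysis and 6 hr at 25C. Cells were ATM-null patient fibroblasts (F2112, hTERT), dosed 60 min, then exposed to the DSB inducer NCS for 30 min.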
KCNH2 WT inh = blocks the wildtype human KCNH2 potassium channel; activity change, % at 1.84 µM; AID 720551; actives 0.37% (n = 340,000); U2OS, BacMam KCNH2, thallium flux FluxOr; stronger effect = lower value;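 active = maximum activity change below -70%; inconclusive = maximum activity change between -70% and -50%; inactive = maximum activity change above -50%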; also: % is scaled to controls: 0 for no effect and ±100 for the full control effect
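U2OS cells transduced with wild-type KCNH2 virus are loaded with FluxOr dye for 45 min, and thallium flux is measured in kinetic reads before and after stimulation buffer. Rate constants are normalized to DMSO controls.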
KCNH2 3.1 inh = inhibitors of human KCNH2 3.1 potassium channel isoform | actives 0.95% (n = 340,000) | activity change, % (tested at about 1.8 µM) | AID 720553 | U2OS KCNH2 3.1, thallium flux FluxOr; stronger effect = lower value;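 active = maximum activity change below -70%; inconclusive = maximum activity change from -70% to -50%; inactive = maximum activity change above -50%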;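 also: thallium influx rate constant from kinetic fluorescence after stimulation buffer; % is scaled to controls: 0 for no effect and ±100 for the full control effect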
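Steps: virus added to U2OS suspension (4 h, RT, dark); medium with 10% FBS added, cells plated, 37 C overnight; FluxOr/Red40 loading buffer 45 min RT; stimulation buffer, 2 min kinetic read; rate constant normalized.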
ALOX12 inh = blocks human arachidonate 12S-lipoxygenase. P18054. purified 12hLO, xylenol orange hydroperoxide absorbance. Potency, µM (doses to about 108 µM), inactives show top-dose activity change, negative = inhibition, hits mostly inhibitors. actives 1.1% (n = 580,000); also: potency is read from the fitted curve at half-maximal effect; % is scaled to controls: 0 for no effect and ±100 for the full control effect
Target sequence (P18054 whole entry, looked up): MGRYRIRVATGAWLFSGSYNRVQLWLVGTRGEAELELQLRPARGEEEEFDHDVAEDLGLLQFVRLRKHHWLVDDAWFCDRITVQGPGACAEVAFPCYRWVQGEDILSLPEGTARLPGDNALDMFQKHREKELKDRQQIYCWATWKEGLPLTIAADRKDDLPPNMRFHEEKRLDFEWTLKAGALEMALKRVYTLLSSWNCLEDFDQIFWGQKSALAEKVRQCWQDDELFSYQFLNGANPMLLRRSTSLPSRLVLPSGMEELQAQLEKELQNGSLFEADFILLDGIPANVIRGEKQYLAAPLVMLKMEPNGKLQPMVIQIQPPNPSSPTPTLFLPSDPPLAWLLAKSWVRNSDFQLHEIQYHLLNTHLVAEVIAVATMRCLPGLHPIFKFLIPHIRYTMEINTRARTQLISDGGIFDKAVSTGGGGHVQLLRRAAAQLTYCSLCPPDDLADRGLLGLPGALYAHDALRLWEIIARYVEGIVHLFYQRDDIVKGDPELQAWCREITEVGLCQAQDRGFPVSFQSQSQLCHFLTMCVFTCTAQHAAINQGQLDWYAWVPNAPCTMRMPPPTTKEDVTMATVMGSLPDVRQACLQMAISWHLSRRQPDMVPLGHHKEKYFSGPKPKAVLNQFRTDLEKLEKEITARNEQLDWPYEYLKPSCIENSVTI
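Purified human 12hLO at 150 nM in 25 mM Hepes, 0.01% Triton X-100, pH 7.0, preincubated 15 min at room temperature with compound. Reaction started with 40 uM arachidonic acid, 30 min at room temperature. Hydroperoxide measured by Fe-xylenol orange, 573/405 nm absorbance ratio.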
* hit, by the source's call. Sampled rows, rich in hits. Any-hit rate of the full collection: about 1.8%. Unless noted, calls follow the shape of the dose curve; as a rule, active = well fitted curve in the direction sought with a large enough effect; inconclusive = small, poorly fitted or top-dose-only effect, or another doubt; inactive = no such curve, though single readings can be large; an effect the other way counts as inactive or inconclusive.

COc1ccc(-n2c(SCC(=O)Nc3ccc(Br)cc3)nc(O)cc2=O)cc1 was read as A-T KAP1 phos 1%, KCNH2 WT inh 2, KCNH2 3.1 inh 3 and ALOX12 inh 2.2µM*.
CC1=NN(c2nc(-c3ccc(Cl)cc3)cs2)C(=O)C1 was read as A-T KAP1 phos 0%, KCNH2 WT inh -15, KCNH2 3.1 inh 6 and ALOX12 inh 5.6µM*.
Screening Cc1ccc2cc(C3CC(c4ccco4)=NN3S(C)(=O)=O)c(Cl)nc2c1 (stereo unspecified) returned A-T KAP1 phos -2%, KCNH2 WT inh -5, KCNH2 3.1 inh -5 and ALOX12 inh inconclusive.
N#CC1=C(N)OC2=C(C(=O)CC(c3ccc(Cl)cc3)C2)C1c1ccccc1Cl (stereo unspecified) was read as ALOX12 inh 16µM*.
For COc1ccc(C(=O)/C=C/c2cc(C)ccc2C)cc1OC the results were ALOX12 inh -4%.
`O=C(C1CCCCC1)N1CCC(c2nc3ccccc3[nH]2)CC1` gave A-T KAP1 phos 3%, KCNH2 WT inh 1, KCNH2 3.1 inh -90* and ALOX12 inh 6%.
CCCCN(CC)C(=O)c1ccc(-c2ccccc2)cc1 was read as A-T KAP1 phos 18%, KCNH2 WT inh -2, KCNH2 3.1 inh -15 and ALOX12 inh -1%.
O=P(c1ccccc1)(c1ccccc1)N(c1ccccc1)c1ccccc1 was read as A-T KAP1 phos 1%, KCNH2 WT inh 52, KCNH2 3.1 inh -70* and ALOX12 inh -12%.
COC(=O)C1=C(C)NC(=S)NC1c1ccc(-c2cc(Cl)ccc2Cl)o1 (stereo unspecified) was read as A-T KAP1 phos 24%, KCNH2 WT inh 2, KCNH2 3.1 inh -1 and ALOX12 inh 18µM*.
`O=C(Cc1cccc(C(F)(F)F)c1)NCCc1cccnc1` gave ALOX12 inh 7%.
C=CCn1c(CCc2cc(C(C)(C)C)c(O)c(C(C)(C)C)c2)n[nH]c1=S was read as A-T KAP1 phos 4%, KCNH2 WT inh 5, KCNH2 3.1 inh -6 and ALOX12 inh 35µM*.
For CCCCCCSC1=C(C#N)C(=O)NC2(CCCCC2)S1 the results were KCNH2 WT inh 5, KCNH2 3.1 inh 28 and ALOX12 inh 45µM*.
`COn1c(-c2ccccc2)nc2ccc(Cl)cc21` gave A-T KAP1 phos 5%, KCNH2 WT inh -6, KCNH2 3.1 inh -94* and ALOX12 inh inconclusive.
For Cc1nc(SCC(=O)Nc2cccc(S(=O)(=O)N3CCCC3)c2)n(C2CCCCC2)c1C the results were ALOX12 inh 6%.
`Cc1ccc(C(=O)CCC(=O)OC(C)C(=O)C23CC4CC(CC(C4)C2)C3)s1` (stereo unspecified) gave ALOX12 inh -4%.
For S=c1nc(-c2cc(Cl)ccc2Cl)[nH][nH]1 the results were A-T KAP1 phos -2%, KCNH2 WT inh 1, KCNH2 3.1 inh 6 and ALOX12 inh 10µM*.
Cc1ccc2c(=O)cc(C(=O)N(Cc3ccc(C(C)C)cc3)C3CCS(=O)(=O)C3)oc2c1C (stereo unspecified) was read as ALOX12 inh -30%.
`S=c1[nH]nc(COc2ccccc2)n1/N=C/c1ccccn1` gave A-T KAP1 phos -2%, KCNH2 WT inh -3, KCNH2 3.1 inh -4 and ALOX12 inh 1.6µM*.
O=C(O)c1ccc(-n2cc(-c3cc4ccccc4oc3=O)[nH]c2=S)cc1 was read as A-T KAP1 phos 4%, KCNH2 WT inh -9, KCNH2 3.1 inh -2 and ALOX12 inh 32µM*.
For CN(C)C(=O)CSc1nc(NC2CC2)c2ccccc2n1 the results were ALOX12 inh -19%.
`CCC(C)Sc1cc(-c2nc3ccccn3c2NC2CCCCC2)ccc1OC` (stereo unspecified) gave A-T KAP1 phos 32µM*, KCNH2 WT inh 3, KCNH2 3.1 inh -149* and ALOX12 inh inconclusive.
COC(=O)C1CN(Cc2cn(Cc3ccc(C)cc3)nn2)CCS(=O)(=O)N1Cc1ccc(C)cc1 (stereo unspecified) was read as ALOX12 inh 16µM*.
For COc1cc(OC)c2c(-c3ccccc3)cc(=O)oc2c1C(CC(=O)N1CCCC1)c1ccc2c(c1)OCO2 (stereo unspecified) the results were A-T KAP1 phos -10% and ALOX12 inh 50µM*.
Screening COC(=O)[C@H]1[C@H](CO)[C@H]2Cn3c(ccc(Br)c3=O)[C@H]2N1C(=O)c1ccccn1 returned ALOX12 inh 0.79µM*.
CCn1nc(C(=O)OCC(=O)N(C)c2ccccc2)c2ccccc2c1=O was read as ALOX12 inh 4%.
`Cc1cc(C)nc(SCc2ccc(Cl)cc2)n1` gave A-T KAP1 phos 14%, KCNH2 WT inh -16, KCNH2 3.1 inh -2 and ALOX12 inh 0%.
Screening O=C(CSc1nc2ccccc2c(=O)n1Cc1ccco1)N1CCN(c2ccccc2)CC1 returned A-T KAP1 phos 6%, KCNH2 WT inh -104*, KCNH2 3.1 inh -107* and ALOX12 inh -7%.
CCOC(=O)N1CCN(C(=O)CNS(=O)(=O)c2cccs2)CC1 was read as A-T KAP1 phos -1%, KCNH2 WT inh -9, KCNH2 3.1 inh 1 and ALOX12 inh -5%.
`Cc1ccc(/C(O)=C2\C(=O)C(=O)N(c3nc4ccccc4s3)C2c2ccc(O)cc2)cc1` (stereo unspecified) gave ALOX12 inh 18µM*.
Screening Cc1ccc(C(=O)N2CCC3(CC2)NC(=O)N(c2cccc(Cl)c2)N3)c(C)c1 returned ALOX12 inh 1.4µM*.
`COc1ccc2oc(C)c(C(=O)c3ccccc3)c2c1` gave KCNH2 WT inh -1, KCNH2 3.1 inh 10 and ALOX12 inh 155%.
O=C(CC1C(=O)NCCN1C(=O)CN1CCN(C(=O)c2ccco2)CC1)Nc1ccc2c(c1)OCO2 (stereo unspecified) was read as ALOX12 inh 7%.
Nc1nc2ccccc2n1/N=C/c1ccc(-c2ccccc2)o1 was read as A-T KAP1 phos -1%, KCNH2 WT inh 1, KCNH2 3.1 inh -87* and ALOX12 inh -1%.
CCCCNc1oc(/C=C/c2cccs2)nc1C#N was read as ALOX12 inh 24%.
S=C(Nc1cccc2ccccc12)NC1CCCCC1 was read as A-T KAP1 phos -8%, KCNH2 WT inh 0, KCNH2 3.1 inh -8 and ALOX12 inh 45µM*.
For Oc1ccc(CCNC(=S)Nc2ccc(F)cc2)cc1 the results were ALOX12 inh 1%.
Screening COc1ccc(-c2cnc3c(NC=O)cc(-c4ccoc4)cn23)cc1OC returned ALOX12 inh 5µM*.
O=C(O)CCNC(=O)C(F)(F)C(F)(F)C(F)(F)C(F)(F)C(F)(F)C(F)(F)F was read as ALOX12 inh 11µM*.

Bioassay records as filed in PubChem.
